The target of assay [1] is Protein kinase C gamma type (Homo sapiens) (UniProt P05129). The note with it: at 1 µM.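 Note: each value is an averaged percent inhibition of the enzyme.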
Assay [2] addresses T1, Protein kinase C iota type (Homo sapiens) (UniProt P41743).
T1 sequence (whole entry): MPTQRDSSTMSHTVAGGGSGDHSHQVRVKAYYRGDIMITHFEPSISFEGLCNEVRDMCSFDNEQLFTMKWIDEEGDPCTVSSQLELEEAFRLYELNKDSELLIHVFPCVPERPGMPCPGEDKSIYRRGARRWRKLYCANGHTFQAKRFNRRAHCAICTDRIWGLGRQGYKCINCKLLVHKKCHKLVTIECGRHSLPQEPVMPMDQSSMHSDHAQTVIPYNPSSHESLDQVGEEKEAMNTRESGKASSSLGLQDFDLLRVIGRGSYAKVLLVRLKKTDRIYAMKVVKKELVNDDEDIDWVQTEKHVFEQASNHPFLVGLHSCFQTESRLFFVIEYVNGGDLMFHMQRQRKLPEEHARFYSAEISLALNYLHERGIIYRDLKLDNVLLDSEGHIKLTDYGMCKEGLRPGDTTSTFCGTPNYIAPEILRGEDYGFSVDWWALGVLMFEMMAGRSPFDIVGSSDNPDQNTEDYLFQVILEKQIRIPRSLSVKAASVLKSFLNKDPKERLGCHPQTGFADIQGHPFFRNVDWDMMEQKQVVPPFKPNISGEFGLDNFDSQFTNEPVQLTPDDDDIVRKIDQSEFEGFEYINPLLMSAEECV
The settings on record: at 0.1 µM.

Assay [3] has as its target T1, Protein kinase C iota type (Homo sapiens). The settings on record: at 1 µM.
In assay [4] the target is Protein kinase C theta type (Homo sapiens) (UniProt Q04759). The settings on record: at 0.1 µM.
For assay [5] the target is unchanged. The settings on record: at 1 µM.
The target of assay [6] is Protein kinase C beta type (Homo sapiens) (UniProt P05771). The settings on record: at 0.1 µM.
For assay [7] the target is unchanged. The settings on record: at 1 µM.
Assay [8] deals with T2, Serine/threonine-protein kinase D1 (Homo sapiens) (UniProt Q15139).
T2 sequence (whole entry): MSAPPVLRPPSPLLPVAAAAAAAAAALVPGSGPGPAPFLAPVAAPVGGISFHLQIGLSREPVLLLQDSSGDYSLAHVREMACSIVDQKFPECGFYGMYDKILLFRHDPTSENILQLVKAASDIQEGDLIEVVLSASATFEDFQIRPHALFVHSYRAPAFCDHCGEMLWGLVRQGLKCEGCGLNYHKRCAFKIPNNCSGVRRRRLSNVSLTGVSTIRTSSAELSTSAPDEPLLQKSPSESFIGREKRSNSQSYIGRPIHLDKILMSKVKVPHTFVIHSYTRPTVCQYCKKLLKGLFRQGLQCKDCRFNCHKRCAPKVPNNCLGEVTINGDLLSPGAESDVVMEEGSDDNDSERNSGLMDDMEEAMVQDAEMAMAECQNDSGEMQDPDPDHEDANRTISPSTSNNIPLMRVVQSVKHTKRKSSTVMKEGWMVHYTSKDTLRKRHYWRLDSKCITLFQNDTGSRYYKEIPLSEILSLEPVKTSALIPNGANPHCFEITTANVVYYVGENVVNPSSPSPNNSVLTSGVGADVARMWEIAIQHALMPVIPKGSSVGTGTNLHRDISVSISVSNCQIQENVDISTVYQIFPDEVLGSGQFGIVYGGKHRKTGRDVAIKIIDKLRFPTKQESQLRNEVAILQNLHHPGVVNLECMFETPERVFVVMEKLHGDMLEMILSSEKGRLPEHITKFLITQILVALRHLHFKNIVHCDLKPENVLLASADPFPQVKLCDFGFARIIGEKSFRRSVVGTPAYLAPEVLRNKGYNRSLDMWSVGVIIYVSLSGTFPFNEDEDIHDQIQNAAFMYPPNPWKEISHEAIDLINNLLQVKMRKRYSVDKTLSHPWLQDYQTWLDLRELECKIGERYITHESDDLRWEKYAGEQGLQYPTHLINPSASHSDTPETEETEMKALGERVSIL
The settings on record: at 0.1 µM.

Assay [9] addresses T2, Serine/threonine-protein kinase D1 (Homo sapiens). The note with it: at 1 µM.
Assay [10] deals with T3, Serine/threonine-protein kinase D2 (Homo sapiens) (UniProt Q9BZL6).
T3 sequence (whole entry): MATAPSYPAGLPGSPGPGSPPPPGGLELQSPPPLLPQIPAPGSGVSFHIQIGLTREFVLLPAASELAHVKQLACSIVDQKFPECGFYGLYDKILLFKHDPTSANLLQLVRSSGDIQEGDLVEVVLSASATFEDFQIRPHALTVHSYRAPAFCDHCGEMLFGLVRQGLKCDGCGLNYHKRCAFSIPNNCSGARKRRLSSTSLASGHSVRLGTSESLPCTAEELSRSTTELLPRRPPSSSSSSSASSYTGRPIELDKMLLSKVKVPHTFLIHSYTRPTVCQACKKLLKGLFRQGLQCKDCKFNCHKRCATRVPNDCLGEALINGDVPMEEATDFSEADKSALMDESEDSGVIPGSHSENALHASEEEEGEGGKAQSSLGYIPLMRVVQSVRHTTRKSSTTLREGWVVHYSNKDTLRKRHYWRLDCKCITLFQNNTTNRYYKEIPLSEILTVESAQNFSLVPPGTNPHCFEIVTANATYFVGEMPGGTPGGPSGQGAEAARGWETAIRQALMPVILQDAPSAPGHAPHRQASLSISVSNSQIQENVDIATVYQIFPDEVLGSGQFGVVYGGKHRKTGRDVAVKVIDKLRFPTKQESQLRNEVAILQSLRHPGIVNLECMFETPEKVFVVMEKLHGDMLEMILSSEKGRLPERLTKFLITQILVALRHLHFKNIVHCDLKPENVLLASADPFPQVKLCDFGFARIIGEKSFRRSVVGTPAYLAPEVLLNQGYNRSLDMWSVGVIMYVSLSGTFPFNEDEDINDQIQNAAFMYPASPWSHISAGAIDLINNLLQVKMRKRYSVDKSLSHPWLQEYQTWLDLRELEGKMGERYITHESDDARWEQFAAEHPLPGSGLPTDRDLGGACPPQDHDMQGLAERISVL
The note with it: at 0.1 µM.

Assay [11] deals with T3, Serine/threonine-protein kinase D2 (Homo sapiens). The note with it: at 1 µM.
Assay [12] has as its target T4, Serine/threonine-protein kinase D3 (Homo sapiens) (UniProt O94806).
T4 sequence (whole entry): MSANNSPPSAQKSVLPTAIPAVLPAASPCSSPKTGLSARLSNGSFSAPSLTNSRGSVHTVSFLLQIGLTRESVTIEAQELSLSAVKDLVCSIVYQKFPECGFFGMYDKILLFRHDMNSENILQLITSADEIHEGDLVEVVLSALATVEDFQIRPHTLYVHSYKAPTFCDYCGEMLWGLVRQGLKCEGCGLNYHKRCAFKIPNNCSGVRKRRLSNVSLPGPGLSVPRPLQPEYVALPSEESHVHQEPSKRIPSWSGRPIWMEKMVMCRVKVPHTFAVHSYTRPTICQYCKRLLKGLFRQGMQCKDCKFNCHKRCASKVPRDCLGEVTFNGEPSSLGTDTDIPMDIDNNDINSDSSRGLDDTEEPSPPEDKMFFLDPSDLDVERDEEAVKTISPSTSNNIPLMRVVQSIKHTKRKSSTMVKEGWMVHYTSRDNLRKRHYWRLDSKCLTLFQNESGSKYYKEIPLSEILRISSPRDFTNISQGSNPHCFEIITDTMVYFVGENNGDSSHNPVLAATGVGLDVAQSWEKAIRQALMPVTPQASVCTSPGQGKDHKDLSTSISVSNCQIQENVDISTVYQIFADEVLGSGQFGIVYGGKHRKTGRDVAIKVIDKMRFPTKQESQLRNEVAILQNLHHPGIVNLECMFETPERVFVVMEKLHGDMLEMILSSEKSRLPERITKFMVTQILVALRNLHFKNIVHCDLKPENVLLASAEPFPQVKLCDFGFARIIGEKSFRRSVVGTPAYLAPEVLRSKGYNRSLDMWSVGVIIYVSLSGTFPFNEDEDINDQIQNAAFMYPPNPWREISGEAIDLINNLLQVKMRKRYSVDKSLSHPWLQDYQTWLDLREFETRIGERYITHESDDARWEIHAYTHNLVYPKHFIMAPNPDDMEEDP
The settings on record: at 0.1 µM.

Assay [13] concerns the target T4, Serine/threonine-protein kinase D3 (Homo sapiens). The note with it: at 1 µM.
The target in assay [14] is T5, cGMP-dependent protein kinase 1 (Homo sapiens) (UniProt Q13976).
T5 sequence (whole entry): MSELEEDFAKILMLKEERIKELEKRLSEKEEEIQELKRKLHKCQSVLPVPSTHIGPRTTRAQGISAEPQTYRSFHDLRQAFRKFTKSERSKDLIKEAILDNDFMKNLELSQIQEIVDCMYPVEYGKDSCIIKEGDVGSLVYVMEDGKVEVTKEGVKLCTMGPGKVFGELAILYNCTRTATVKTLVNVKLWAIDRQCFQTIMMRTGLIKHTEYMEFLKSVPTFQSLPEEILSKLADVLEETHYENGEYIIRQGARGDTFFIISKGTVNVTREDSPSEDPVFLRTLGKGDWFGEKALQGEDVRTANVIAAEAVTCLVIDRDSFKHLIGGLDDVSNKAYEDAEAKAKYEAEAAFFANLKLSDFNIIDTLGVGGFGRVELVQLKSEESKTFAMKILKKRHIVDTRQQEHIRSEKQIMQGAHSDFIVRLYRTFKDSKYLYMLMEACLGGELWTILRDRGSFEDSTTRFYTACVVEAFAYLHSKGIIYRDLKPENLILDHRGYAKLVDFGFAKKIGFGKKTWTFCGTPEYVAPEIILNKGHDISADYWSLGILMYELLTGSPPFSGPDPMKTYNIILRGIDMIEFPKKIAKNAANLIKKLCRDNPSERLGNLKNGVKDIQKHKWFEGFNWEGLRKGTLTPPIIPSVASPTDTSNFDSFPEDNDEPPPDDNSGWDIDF
The note with it: at 0.1 µM.

Assay [15] addresses T5, cGMP-dependent protein kinase 1 (Homo sapiens). The note with it: at 1 µM.
In assay [16] the target is T6, cGMP-dependent protein kinase 2 (Homo sapiens) (UniProt Q13237).
T6 sequence (whole entry): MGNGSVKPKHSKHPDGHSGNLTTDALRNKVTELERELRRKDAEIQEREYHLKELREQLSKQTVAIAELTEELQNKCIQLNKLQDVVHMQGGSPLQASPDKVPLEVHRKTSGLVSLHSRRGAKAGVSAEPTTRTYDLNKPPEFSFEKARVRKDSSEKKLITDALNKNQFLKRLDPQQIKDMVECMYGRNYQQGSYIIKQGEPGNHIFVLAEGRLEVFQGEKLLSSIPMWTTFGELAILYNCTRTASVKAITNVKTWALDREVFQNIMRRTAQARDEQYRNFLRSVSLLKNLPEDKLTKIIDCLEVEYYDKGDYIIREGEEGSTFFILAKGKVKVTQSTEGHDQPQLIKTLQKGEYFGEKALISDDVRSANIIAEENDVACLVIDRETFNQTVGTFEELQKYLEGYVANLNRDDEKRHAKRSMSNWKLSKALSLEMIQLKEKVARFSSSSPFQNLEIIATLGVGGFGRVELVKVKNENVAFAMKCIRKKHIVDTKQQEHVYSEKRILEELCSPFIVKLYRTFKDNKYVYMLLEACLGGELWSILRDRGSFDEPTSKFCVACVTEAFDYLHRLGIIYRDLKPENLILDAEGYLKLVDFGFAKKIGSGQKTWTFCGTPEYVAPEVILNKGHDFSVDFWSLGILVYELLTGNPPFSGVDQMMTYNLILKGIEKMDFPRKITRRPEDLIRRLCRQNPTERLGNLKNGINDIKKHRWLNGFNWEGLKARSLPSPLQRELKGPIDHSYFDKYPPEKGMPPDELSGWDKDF
The note with it: at 0.1 µM.

Assay [17] deals with T6, cGMP-dependent protein kinase 2 (Homo sapiens). The note with it: at 1 µM.
For assay [18], the target named is T7, cAMP-dependent protein kinase catalytic subunit PRKX (Homo sapiens) (UniProt P51817).
T7 sequence (whole entry): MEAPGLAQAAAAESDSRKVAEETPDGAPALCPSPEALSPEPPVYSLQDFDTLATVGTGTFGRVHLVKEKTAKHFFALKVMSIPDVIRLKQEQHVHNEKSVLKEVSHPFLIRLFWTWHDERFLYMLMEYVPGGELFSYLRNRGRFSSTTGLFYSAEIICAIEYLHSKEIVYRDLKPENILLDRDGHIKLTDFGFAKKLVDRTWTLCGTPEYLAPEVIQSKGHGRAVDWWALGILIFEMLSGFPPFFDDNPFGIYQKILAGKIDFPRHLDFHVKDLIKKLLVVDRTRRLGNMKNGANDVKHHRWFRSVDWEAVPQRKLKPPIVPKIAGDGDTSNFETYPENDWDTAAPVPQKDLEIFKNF
The note with it: at 0.1 µM.

Assay [19] has as its target T7, cAMP-dependent protein kinase catalytic subunit PRKX (Homo sapiens). The settings on record: at 1 µM.
In assay [20] the target is Rho-associated protein kinase 1 (Homo sapiens) (UniProt Q13464). The settings on record: at 0.1 µM.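 Note: values are mean percent inhibition of ROCK1.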

Structures are written as SMILES.

Drawing on ChEMBL document CHEMBL1961873, “Compounds: GSK PKIS; Assays: Nanosyn kinase panel” (2012), this text covers inhibition for two molecules.

Protein kinase C beta type (Homo sapiens), sequence (P05771 2-671 limits assumed): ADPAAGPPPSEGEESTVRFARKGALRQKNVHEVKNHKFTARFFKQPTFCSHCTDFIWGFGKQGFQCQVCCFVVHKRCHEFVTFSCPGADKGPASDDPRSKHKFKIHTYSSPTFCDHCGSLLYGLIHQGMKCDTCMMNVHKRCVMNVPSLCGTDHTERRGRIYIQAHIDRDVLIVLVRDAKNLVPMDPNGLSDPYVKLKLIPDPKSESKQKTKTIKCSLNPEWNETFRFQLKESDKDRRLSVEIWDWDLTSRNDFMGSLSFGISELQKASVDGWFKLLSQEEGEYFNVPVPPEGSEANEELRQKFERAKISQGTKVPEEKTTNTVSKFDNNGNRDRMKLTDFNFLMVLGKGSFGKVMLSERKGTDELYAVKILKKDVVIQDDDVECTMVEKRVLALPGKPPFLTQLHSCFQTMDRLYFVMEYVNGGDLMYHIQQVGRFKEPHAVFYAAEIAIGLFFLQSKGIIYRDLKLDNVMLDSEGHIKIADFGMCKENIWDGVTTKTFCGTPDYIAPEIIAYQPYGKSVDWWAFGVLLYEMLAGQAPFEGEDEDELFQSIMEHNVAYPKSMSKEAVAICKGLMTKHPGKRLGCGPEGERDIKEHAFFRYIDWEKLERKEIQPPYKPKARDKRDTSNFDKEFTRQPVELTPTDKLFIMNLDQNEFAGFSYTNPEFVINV
Protein kinase C theta type (Homo sapiens), sequence (Q04759 whole entry, looked up): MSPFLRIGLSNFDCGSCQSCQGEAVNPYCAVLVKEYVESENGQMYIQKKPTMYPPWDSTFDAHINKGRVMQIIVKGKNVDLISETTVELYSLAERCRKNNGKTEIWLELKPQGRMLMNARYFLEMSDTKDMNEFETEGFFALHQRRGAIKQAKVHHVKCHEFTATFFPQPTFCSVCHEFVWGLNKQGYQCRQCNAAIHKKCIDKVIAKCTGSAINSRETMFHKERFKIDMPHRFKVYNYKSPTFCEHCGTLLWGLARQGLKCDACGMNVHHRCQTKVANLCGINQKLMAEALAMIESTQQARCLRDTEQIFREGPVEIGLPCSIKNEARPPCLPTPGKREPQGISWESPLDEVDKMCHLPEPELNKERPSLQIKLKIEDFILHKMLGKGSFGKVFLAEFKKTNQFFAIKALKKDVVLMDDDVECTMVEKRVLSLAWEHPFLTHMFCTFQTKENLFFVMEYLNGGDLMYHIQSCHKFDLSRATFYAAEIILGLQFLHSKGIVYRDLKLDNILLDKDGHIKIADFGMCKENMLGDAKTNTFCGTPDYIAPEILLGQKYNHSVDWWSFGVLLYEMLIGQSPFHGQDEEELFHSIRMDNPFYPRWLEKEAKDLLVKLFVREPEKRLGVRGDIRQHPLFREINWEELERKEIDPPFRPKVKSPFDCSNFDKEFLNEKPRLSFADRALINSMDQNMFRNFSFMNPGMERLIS
Rho-associated protein kinase 1 (Homo sapiens), sequence (Q13464 2-1354 limits assumed): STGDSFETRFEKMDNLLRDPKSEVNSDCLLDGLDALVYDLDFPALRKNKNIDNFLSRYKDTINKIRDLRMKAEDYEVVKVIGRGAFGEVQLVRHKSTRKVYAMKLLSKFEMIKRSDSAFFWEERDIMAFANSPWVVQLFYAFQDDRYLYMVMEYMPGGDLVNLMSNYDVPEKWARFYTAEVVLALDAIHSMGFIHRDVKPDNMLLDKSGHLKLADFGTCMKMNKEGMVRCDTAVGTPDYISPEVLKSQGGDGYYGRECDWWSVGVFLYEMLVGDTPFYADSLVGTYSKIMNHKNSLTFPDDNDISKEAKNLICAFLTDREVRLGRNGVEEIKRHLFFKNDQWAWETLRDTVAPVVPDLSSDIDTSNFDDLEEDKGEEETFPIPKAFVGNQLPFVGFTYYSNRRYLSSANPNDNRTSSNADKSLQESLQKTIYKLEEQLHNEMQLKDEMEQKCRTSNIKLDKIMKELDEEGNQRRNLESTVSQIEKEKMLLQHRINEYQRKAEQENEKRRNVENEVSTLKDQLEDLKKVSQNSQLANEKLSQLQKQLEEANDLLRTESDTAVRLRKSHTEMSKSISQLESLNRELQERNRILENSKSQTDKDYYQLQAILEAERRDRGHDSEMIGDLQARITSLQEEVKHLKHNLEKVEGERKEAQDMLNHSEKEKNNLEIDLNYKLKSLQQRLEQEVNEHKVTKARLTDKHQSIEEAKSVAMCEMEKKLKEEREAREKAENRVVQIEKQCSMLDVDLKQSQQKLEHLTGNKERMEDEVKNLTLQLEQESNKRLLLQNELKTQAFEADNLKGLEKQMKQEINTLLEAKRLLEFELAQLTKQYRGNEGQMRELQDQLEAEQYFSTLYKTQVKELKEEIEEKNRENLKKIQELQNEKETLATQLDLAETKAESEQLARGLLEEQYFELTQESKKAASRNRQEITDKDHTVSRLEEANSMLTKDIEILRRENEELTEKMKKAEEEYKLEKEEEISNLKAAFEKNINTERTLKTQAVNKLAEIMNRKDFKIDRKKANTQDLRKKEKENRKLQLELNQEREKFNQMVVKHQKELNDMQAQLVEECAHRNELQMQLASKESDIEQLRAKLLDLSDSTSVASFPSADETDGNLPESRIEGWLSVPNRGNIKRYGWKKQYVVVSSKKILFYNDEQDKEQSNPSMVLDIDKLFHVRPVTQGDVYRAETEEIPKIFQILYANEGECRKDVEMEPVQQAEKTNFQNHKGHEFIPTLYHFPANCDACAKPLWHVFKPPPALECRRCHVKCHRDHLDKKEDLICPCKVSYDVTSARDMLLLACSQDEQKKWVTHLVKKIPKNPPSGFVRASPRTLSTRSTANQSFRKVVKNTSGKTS

For orientation: inhibition means the drop in the measured response relative to a control, in per cent. In the case of `c1ccc(-c2n[nH]cc2-c2ccnc(-c3ccc(OCCn4ccnc4)cc3)c2)nc1`, the inhibition in assay [1] is 2.35%; in assay [2], 0.38%; in assay [3], -0.37%; in assay [4] it was 0.23%; in assay [5], 0.98%; in [6], 0.85%. In addition, the inhibition in assay [7] was -0.29%; in [8] it was 9.5%; in assay [9], 56.5%; in [10] it was 14.6%; in [11] it was 64.3%; in assay [12] it was 7.07%. Further, the inhibition worked out at 47.7% in assay [13]; 0.59% in [14]; 4.08% in assay [15]; 1.04% in [16]; 2.63% in [17]; 2.32% in assay [18]. Besides, the inhibition turned out to be 7.66% in assay [19] and 4.13% in assay [20].

Take `CC1=C(C(=O)Nc2ccc3[nH]nc(C)c3c2)C(c2ccc(C(F)(F)F)cc2)CC(=O)N1` (stereo not given): the inhibition came out at 6.95% in assay [1]; 1.92% in assay [2]; 2.85% in [3]; 2.33% in [4]; 6.09% in [5]; 0.62% in assay [6]. Besides, the inhibition amounted to 1.95% in assay [7]; 2.86% in [8]; 8.82% in assay [9]; 2.82% in assay [10]; 4.33% in [11]; 3.46% in [12]. For the same molecule, the inhibition in [13] is 9.27%; in [14], 3.93%; in assay [15], 18.2%; in [16], 5.55%; in [17], 40.2%; in assay [18], 7.3%. Further, the inhibition in assay [19] is 47%; in [20] it was 67.8%.
